Experimental data: PubChem BioAssay (Tox21)
Where “and” joins values, the source holds several entries; their conditions need not be identical. Equal values may be shown once. Results filed as inconclusive are left out. The source holds several records for some structures; these can differ, active in one and inactive in another. Calls of active or inactive are those of the source. Calls come from the whole dose curve; as a rule, active = well fitted inhibition curve with a large enough effect in the repeat runs; inconclusive = weak or mixed curves, or effect the other way; inactive = no such curve, though single readings can be large or run the other way.
% is set by controls: 0 for no effect and ±100 for the full control effect; potency is the fitted concentration of half-maximal effect.

Test: qHTS assay to identify small molecule antagonists of the retinoic acid receptor (RAR) signaling pathway (AID 1159552; note: nearly all actives have a fitted effect of over 50% in size)
Conditions: C3RL4 RARE luciferase reporter, retinol-stimulated, 6 h; series mostly up to 92.4 µM; activity, negative = inhibition: at the top concentration
Excerpt: National Center for Advancing Translational Sciences [NCATS]
NIH Chemical Genomics Center [NCGC]
U.S. Environmental Protection Agency [EPA]
National Institutes of Environmental Health Sciences [NIEHS]
National Toxicology Program [NTP]
U.S. Food and Drug Administration [FDA]
All-trans Retinoic acid (atRA) is the potent natural metabolite of retinol and plays an important role in normal embryonic development and maintenance of cellular phenotype in adult animals. atRA is the activating ligand for the retinoic acid receptors (RARs) which form heterodimers with retinoid X receptors (RXRs) on the retinoic acid response element (RARE). Through activation of the RAR/RXRs nuclear receptors, atRA regulates the transcription of a large number of protein-coding genes and regulatory RNAs. Intracellular levels of atRA are controlled by the retinol signaling pathway (RSP) that regulates the biosynthesis and catabolism of atRA to maintain physiological levels. Chemicals that interfere with the RSP can cause abnormal intracellular levels of atRA and therefore are potential developmental toxicants. To assess compounds for the potential adverse effect on embryonic development through interfering with retinol signaling, a cell-based RARE luciferase reporter gene assay was used. C3RL4 cell line (OARSA/CFSAN/FDA, Laurel, MD) was used to screen Tox21 10K compound library for identifying inhibitors of the RSP.
Tox21 Assay Protocol Summary:
C3RL4 cells were seeded at 1,000/well in 4 uL of assay medium into white solid 1,536-well tissue culture plates (Greiner Bio-One North America Inc. Monroe, NC) using a Multidrop Combi (Thermo Scientific, Waltham, MA) dispenser. After incubation at 37 C and 5% CO2 for an overnight, 23 nL of compounds dissolved in DMSO, positive control or DMSO only were transferred by a Pintool station (Kalypsys, San Diego, CA). One ul of 1 uM (final concentration) of Retinol was added right after the compound addition by using a Flying Reagent Dispenser (FRD) (Aurora Discovery, San Diego, CA). After 6 hr incubation at 37 C and 5% CO2, 5 uL of Amplite Luciferase reagent (AAT Bioquest Inc. Sunnyvale, CA) was added to each assay plate using an FRD. Luminescence was quantified on a ViewLux plate reader (PerkinElmer, Waltham, MA) after 30 min incubation at room temperature.
For `CC(C)(C)c1ccc(C(=O)CCCN2CCC(OC(c3ccccc3)c3ccccc3)CC2)cc1`, the Potency was 26.6 µM (active).
For `CN1CCN(CCC(=O)N2c3ccccc3Sc3ccc(C(F)(F)F)cc32)CC1`, the Potency was 29.8 µM (active).
For `O=C(NOCC1CC1)c1ccc(F)c(F)c1Nc1ccc(I)cc1Cl`, the “activity, negative = inhibition” value was -2.31% [at 42.5 µM] (inactive).
For `Cc1c(C)c2c(c(C)c1OC(=O)CCC(=O)O)CC[C@@](C)(CCC[C@H](C)CCC[C@H](C)CCCC(C)C)O2`, the “activity, negative = inhibition” value was -0.514% (inactive).
For `O=c1[nH]sc2ccccc12`, the Potency was 17.2 µM (active).
With `CCC1OCC(COc2ccc(Oc3ccccc3)cc2)O1` (stereo not given) the “activity, negative = inhibition” value was -5.13% (inactive).
For `Cc1cc(C2CCCCC2)n(O)c(=O)c1`, the “activity, negative = inhibition” value was -106% [at 42.5 µM] (inactive).
With `CC1=NC(C)OC1C` (stereo not given) the “activity, negative = inhibition” value was 42.5% (inactive).
With `O=C(c1ccc(O)cc1O)c1ccc(O)cc1O` the Potency was “inactive”.
For `CCCC(c1cc(C(C)(C)C)c(O)cc1C)c1cc(C(C)(C)C)c(O)cc1C`, the Potency was 27.6 µM (active).
In the case of `O=c1cc(-c2ccc(O)cc2)oc2cc(O)cc(O)c12`, the Potency is reported as “inactive”.
With `CCCCC(CC)CN=C(N)NC(N)=NCCCCCCN=C(N)NC(N)=NCC(CC)CCCC` (stereo not given) the Potency was 11.9 µM (active).
With `Oc1cc2ccccc2c2ccccc12` the Potency was 13.7 µM (active).
With `CCCCc1oc2ccc(NS(C)(=O)=O)cc2c1C(=O)c1ccc(OCCCN(CCCC)CCCC)cc1` the Potency was 16.8 µM (active).
In the case of `COc1cccc(N)c1`, the “activity, negative = inhibition” value is reported as 18.6% (inactive).
For `COc1ccc(CN2CCN(C(c3ccc(F)cc3)c3ccc(F)cc3)CC2)c(OC)c1OC`, the Potency was 26.6 µM (active).
In the case of `CCCCCCCCCCCCCCCCCC[N+](C)(C)C`, the Potency is reported as 54.6 µM (active).
With `Cc1oc(-c2ccccc2)nc1CCC(=O)c1ccc(CC2SC(=O)NC2=O)cc1` (stereo not given) the “activity, negative = inhibition” value was -19% [at 42.5 µM] (inactive).
With `O=C(OC[C@H]1O[C@@H](OC(=O)c2cc(O)c(O)c(OC(=O)c3cc(O)c(O)c(O)c3)c2)[C@H](OC(=O)c2cc(O)c(O)c(OC(=O)c3cc(O)c(O)c(O)c3)c2)[C@@H](OC(=O)c2cc(O)c(O)c(OC(=O)c3cc(O)c(O)c(O)c3)c2)[C@@H]1OC(=O)c1cc(O)c(O)c(OC(=O)c2cc(O)c(O)c(O)c2)c1)c1cc(O)c(O)c(OC(=O)c2cc(O)c(O)c(O)c2)c1` the activity, negative = inhibition was 22.4% [at 19 µM] (inactive).
For `c1ccc(CSCc2ccccc2)cc1`, the “activity, negative = inhibition” value was 50.1% (inactive).
In the case of `CCCCC(CC)COP(=O)(O)OCC(CC)CCCC` (stereo not given), the Potency is reported as “inactive and 48.6 µM (active)”.
For `CCc1cc(Cc2cc(CC)cc(C(C)(C)C)c2O)c(O)c(C(C)(C)C)c1`, the Potency was 27.3 µM (active).
In the case of `CCOC(=O)O[C@H](C)OC(=O)c1ccc2c(c1)cc(C(=O)NC1CCN(C(C)C)CC1)n2Cc1cc(-c2ccc(Cl)s2)on1`, the Potency is reported as 12.8 µM (active).
With `COc1ccc(-c2ccc3cc(C(=O)O)ccc3c2)cc1C12CC3CC(CC(C3)C1)C2` the “activity, negative = inhibition” value was 2.68% [at 42.5 µM] (inactive).
In the case of `CCCCCCCCCCC=O`, the “activity, negative = inhibition” value is reported as 8.5% (inactive).
For `O=C1C=CC(=O)N1`, the Potency was 8.86 µM (active).
In the case of `COc1cc(/C=C/C(=O)O[C@H]2CC[C@]34C[C@]35CC[C@]3(C)[C@@H]([C@H](C)CCC=C(C)C)CC[C@@]3(C)[C@@H]5CC[C@H]4C2(C)C)ccc1O`, the “activity, negative = inhibition” value is reported as -22.1% [at 42.5 µM] (inactive).
With `Cc1cc(O)c(C(C)(C)C)cc1Sc1cc(C(C)(C)C)c(O)cc1C` the “activity, negative = inhibition” value was -118% (inactive).
With `COc1ccc(C(=O)/C(Br)=C\C(=O)O)cc1` the “activity, negative = inhibition” value was 103% (inactive).
For `Cc1cccc(N(C)C(=S)Oc2ccc3c(c2)C2CCC3C2)c1` (stereo not given), the “activity, negative = inhibition” value was 101% [at 42.5 µM] (inactive).
In the case of `Oc1ccc(N=Nc2ccccc2)cc1`, the “activity, negative = inhibition” value is reported as 89.3% (inactive).
With `CCOc1nc2cccc(C(=O)OC(C)OC(=O)OC3CCCCC3)c2n1Cc1ccc(-c2ccccc2-c2nn[nH]n2)cc1` (stereo not given) the Potency was 48.5 µM (active).
In the case of `C1CCCC1`, the “activity, negative = inhibition” value is reported as 2.07% (inactive).
With `O=C1Cc2cc(CCN3CCN(c4nsc5ccccc45)CC3)c(Cl)cc2N1` the “activity, negative = inhibition” value was -17.8% [at 42.5 µM] (inactive).
In the case of `O=C(O)c1c(Cl)cccc1Cl`, the “activity, negative = inhibition” value is reported as 37.6% (inactive).
In the case of `CC(C)=CCOc1ccc(/C=C/C(=O)c2ccc(OCC=C(C)C)cc2OCC(=O)O)cc1`, the “activity, negative = inhibition” value is reported as 11.1% [at 42.5 µM] (inactive).
For `CC[C@@]1(O)C(=O)OCc2c1cc1n(c2=O)Cc2c-1nc1ccccc1c2/C=N/OC(C)(C)C`, the Potency was 0.119 µM (active).
With `CCCC(C)c1ccccc1O` (stereo not given) the “activity, negative = inhibition” value was -5.76% (inactive).
In the case of `Oc1ccc(C2(c3ccc(O)cc3)CC3CC2C2CCCC32)cc1` (stereo not given), the Potency is reported as 46.6 µM (active).
With `Cc1ccc(-n2nc(C(C)(C)C)cc2NC(=O)Nc2ccc(OCCN3CCOCC3)c3ccccc23)cc1` the “activity, negative = inhibition” value was 33% [at 42.5 µM] (inactive).
